{
  "source": "PubChem BioAssay AID1035475",
  "about": "(Broad Institute, 2014)",
  "note": "Entries with a potency or affinity are not part of this list. Records with an inconclusive call do not appear. Calls of active or inactive are those of the source.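 Rule for the calls: active = fluorescent signal drops by 40% or more, counted as a hit; inconclusive = no clear call, values can overlap the other calls; inactive = the rest, including any activity in the opposite direction.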",
  "data": [
    {"test": "inhibitors of fibronectin matrix deposition, dose response, AH1F cells, Alexa488-FN fluorescence, cherry-picks (AID 1035475);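 note: AH1F fibroblasts incorporating labeled fibronectin into their extracellular matrix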", "settings": "AH1F fibroblasts, overnight; series mostly up to 35 µM", "values": [
      {"molecule": "N#C[C@@H]1[C@H](c2ccccc2C2=CCCCC2)[C@H](CO)N1S(=O)(=O)c1ccccc1", "outcome": "inactive"},
      {"molecule": "C[C@H]1CN([C@@H](C)CO)C(=O)c2cccc(NC(=O)Nc3ccc(C(F)(F)F)cc3)c2O[C@H]1CN(C)C(=O)Nc1cccc2ccccc12", "outcome": "inactive"},
      {"molecule": "Cc1ccc(S(=O)(=O)N2CC[C@@H]3[C@@H](CO)Nc4ccc(-c5cccc(C(=O)N(C)C)c5)cc4[C@@H]32)cc1", "outcome": "inactive"},
      {"molecule": "C[C@H](CO)N1C[C@H](C)[C@H](CN(C)Cc2ccccc2)Oc2ncc(-c3ccccc3)cc2C1=O", "outcome": "inactive"},
      {"molecule": "CO[C@H]1CN(C)C(=O)c2ccc(NC(=O)c3ccc(-c4ccccc4)cc3)cc2OC[C@@H](C)NC[C@H]1C", "outcome": "inactive"},
      {"molecule": "Nc1nc(-c2cc3c(cc2Cl)OCCO3)cs1", "outcome": "inactive"},
      {"molecule": "Cc1cc(C)n2ncc(C(=O)NCc3ccc(Cl)cc3)c2n1", "outcome": "inactive"},
      {"molecule": "C[C@H](O)C#Cc1ccc2c(c1)O[C@@H](CN(C)C)[C@H](C)CN([C@@H](C)CO)S2(=O)=O", "outcome": "inactive"},
      {"molecule": "Cc1ccc(N(CC(=O)NCc2ccco2)S(=O)(=O)c2ccccc2)cc1", "outcome": "inactive"},
      {"molecule": "C[C@@H](O)C#Cc1ccc2c(c1)O[C@@H](CN(C)C)[C@@H](C)CN([C@@H](C)CO)S2(=O)=O", "outcome": "inactive"},
      {"molecule": "CSc1ccccc1C(=O)C1CCCN(C(=O)CCc2cccnc2)C1", "note": "(configuration not stated)", "outcome": "inactive"},
      {"molecule": "COCC(C)n1c(SCc2nc(N)nc(Nc3ccccc3C)n2)nc2ccccc2c1=O", "note": "(configuration not stated)", "outcome": "inactive"},
      {"molecule": "COC(=O)c1c(NC(=O)CN2CCN(c3ccccc3Cl)CC2)sc(C)c1C", "outcome": "inactive"},
      {"molecule": "Cc1ccn2cc(-c3ccc(NC(=O)c4ccco4)cc3)nc2c1", "outcome": "inactive"},
      {"molecule": "CO[C@H]1CN(C)C(=O)c2cc(NC(=O)Nc3ccc(Cl)c(Cl)c3)ccc2OC[C@H](C)NC[C@@H]1C", "outcome": "inactive"},
      {"molecule": "O=c1c2cc(N3CCOCC3)ccc2[nH]c(=S)n1Cc1ccc(Cl)cc1", "outcome": "inactive"},
      {"molecule": "CO[C@@H]1CN(C)C(=O)c2ccc(NC(=O)c3ccc(-c4ccccc4)cc3)cc2OC[C@H](C)NC[C@@H]1C", "outcome": "inactive"},
      {"molecule": "COC(=O)C[C@H]1CC[C@H]2[C@H](COc3ccc(NC(=O)Cc4cccs4)cc3C(=O)N2C)O1", "outcome": "inactive"},
      {"molecule": "Cc1ccccc1S(=O)(=O)N1CC[C@H]2[C@H](CO)Nc3ccc(-c4ccc(C#N)cc4)cc3[C@H]21", "outcome": "inactive"},
      {"molecule": "CC(C)(C)[S@@](=O)N1Cc2cc(C(=O)NCc3ccccc3F)nc(-c3cccc(-c4ccncc4)c3)c2[C@H]1CCO", "outcome": "inactive"},
      {"molecule": "CC(NC(=O)CSc1ccc(S(=O)(=O)N2CCOCC2)cn1)c1ccc(Cl)cc1Cl", "note": "(configuration not stated)", "outcome": "inactive"},
      {"molecule": "CN1c2ccc(-c3ccccc3)cc2[C@@H]2[C@@H](CCN2C(=O)CN2CCOCC2)[C@H]1CO", "outcome": "inactive"}
    ]}
  ]
}
